Inconclusive results are not listed. Entries that show only a call come without a potency. Active and inactive are the calls of the source. Unless noted, the call rests on the fitted dose curve; in most records, active means well fitted curve in the direction sought with a large enough effect in the repeat runs; inconclusive means weak or mixed curves; inactive means no such curve, though single readings can be large; an effect the other way counts as inactive or inconclusive.
Experiments:
[1] = qHTS assay for small molecules that induce genotoxicity in human embryonic kidney cells expressing luciferase-tagged ATAD5 (AID 651632); further: nearly all actives have a fitted effect of over 15% in size
In short: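 Reporter cells (HEK293T) express luciferase-tagged ATAD5, a protein that accumulates after DNA damage. Treat 16 hr at 37C/5% CO2, add Amplite, wait 30 min at RT, and read luminescence.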

[2] = qHTS assay for small molecules that induce genotoxicity in human embryonic kidney cells expressing luciferase-tagged ATAD5 - cell viability (AID 651634; calls by dose curve; further: nearly all actives have a fitted effect of over 25% in size)
In short: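 Seeding of 2,000 HEK293T ATAD5-luciferase cells per well preceded pin-tool compound transfer. Plates sat 15.5 hr at 37C under 5% CO2, then fluorescence was read after 30 min with CellTiter-Fluor.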

[3] = qHTS assay for small molecule disruptors of the mitochondrial membrane potential - cell viability (AID 720634; calls by dose curve;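 further: human HepG2 liver cancer cells; series mostly up to about 83 µM; nearly all actives have a fitted effect of over 20% in size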)
In short: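 Measuring cytotoxicity alongside mitochondrial potential, the screen quantified ATP by luminescence in HepG2 cells after 1 hr compound incubation and a 30 min room-temperature CellTiter-Glo step.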

[4] = qHTS assay to test for compound auto fluorescence at 535 nm (green) in HepG2 cells (AID 720675)
[5] = qHTS assay to test for compound auto fluorescence at 590 nm (red) in HEK293 cells (AID 720679)
In short: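 Intensity at 540nm excitation and 590nm emission is reported as Rose Bengal sodium-equivalent autofluorescence. Measurements followed overnight exposure (37C, 5% CO2) of HEK293 cells, 2,000 per well, to 23 nL compound.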

[6] = qHTS assay to test for compound auto fluorescence at 535 nm (green) in HEK293 cells (AID 720680)
[7] = qHTS assay to test for compound auto fluorescence at 590 nm (red) in HepG2 cell free culture (AID 720684)
In short: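 Steps: dispense MEM/10% FBS medium, no cells; pin compound or DMSO vehicle; read red channel, Ex/Em 540/590 nm. Output given as Rose Bengal sodium equivalents.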

[8] = qHTS assay to test for compound auto fluorescence at 460 nm (blue) in HepG2 cell free culture (AID 720685)
In short: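 Compound (23 nL) or DMSO pinned into cell-free MEM with 10% FBS; blue fluorescence read at 405/460 nm excitation/emission, expressed as auto-fluorescence equivalency to triamterene.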

[9] = qHTS assay to test for compound auto fluorescence at 535 nm (green) in HepG2 cell free culture (AID 720686)
[10] = qHTS assay to identify small molecule antagonists of the glucocorticoid receptor (GR) signaling pathway - cell viability counter screen (AID 720693); further: nearly all actives have a fitted effect of over 55% in size
[11] = qHTS assay to identify small molecule antagonists of the androgen receptor (AR) signaling pathway using the MDA cell line - cell viability counter screen (AID 743041; further: nearly all actives have a fitted effect of over 45% in size)
In short: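 Cells were plated at 3,000 per well and left 5 h. Compounds in DMSO were then pinned in, followed by R1881. After 16 h at 37C, CellTiter-Fluor fluorescence gave viability.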

[12] = qHTS assay to identify small molecule antagonists of the thyroid receptor (TR) signaling pathway - cell viability counter screen (AID 743064); further: nearly all actives have a fitted effect of over 50% in size
In short: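 Same-well viability check: GH3.TRE-Luc cells stimulated with 1 nM T3 alongside test compound for 23.5 h, followed by CellTiter-Fluor fluorescence.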

[13] = qHTS assay to identify small molecule antagonists of the thyroid receptor (TR) signaling pathway (AID 743065); further: series mostly up to about 70 µM; nearly all actives have a fitted effect of over 55% in size
In short: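 Antagonism measured as loss of luciferase signal in GH3 cells stably carrying a TRE-luciferase reporter, co-treated with compound and T3 (1 nM final) for 23.5 h at 37 C. Viability was read in the same well by CellTiter-Fluor.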

[14] = tested on: thyroid hormone receptor (rat, GH3 cells); experiment: qHTS assay to identify small molecule agonists of the thyroid receptor (TR) signaling pathway (AID 743066; calls by dose curve; further: potency means the concentration at half of the fitted maximal effect)
[15] = qHTS assay to identify small molecule antagonists of the estrogen receptor alpha (ER-alpha) signaling pathway - cell viability counter screen (AID 743074; calls by dose curve;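 further: HEK293 cells carrying ER-alpha-UAS-bla reporter stimulated with 17beta-estradiol; nearly all actives have a fitted effect of over 45% in size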)
[16] = qHTS assay to identify small molecule antagonists of the estrogen receptor alpha (ER-alpha) signaling pathway using the BG1 cell line - cell viability counter screen (AID 743081);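 further: compound given together with 17beta-estradiol as the ER stimulus; series mostly up to about 70 µM; nearly all actives have a fitted effect of over 45% in size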
Aromatase (Homo sapiens) = Aromatase (Homo sapiens) (UniProt P11511); experiment: qHTS assay to identify aromatase inhibitors (AID 743083); further: series mostly up to about 70 µM; nearly all actives have a fitted effect of over 55% in size
Sequence of Aromatase (Homo sapiens) (P11511 whole entry, looked up): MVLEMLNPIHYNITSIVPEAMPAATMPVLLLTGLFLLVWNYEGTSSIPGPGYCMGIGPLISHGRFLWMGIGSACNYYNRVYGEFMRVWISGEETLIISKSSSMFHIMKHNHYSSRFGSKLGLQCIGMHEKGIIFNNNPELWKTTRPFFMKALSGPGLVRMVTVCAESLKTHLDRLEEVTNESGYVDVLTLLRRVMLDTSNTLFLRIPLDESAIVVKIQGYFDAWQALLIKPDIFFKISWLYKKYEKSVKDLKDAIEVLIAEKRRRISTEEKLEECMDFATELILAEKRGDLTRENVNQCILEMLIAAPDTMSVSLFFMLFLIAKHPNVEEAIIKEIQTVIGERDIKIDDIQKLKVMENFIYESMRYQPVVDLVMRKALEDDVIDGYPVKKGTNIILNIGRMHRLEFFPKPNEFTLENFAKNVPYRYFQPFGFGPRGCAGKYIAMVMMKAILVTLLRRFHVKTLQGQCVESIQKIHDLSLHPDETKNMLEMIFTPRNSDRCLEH

[17] = qHTS assay to identify aromatase inhibitors - cell viability counter screen (AID 743084);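 further: cells stimulated with testosterone during compound exposure; nearly all actives have a fitted effect of over 55% in size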
[18] = qHTS assay to identify small molecule that activate the aryl hydrocarbon receptor (AhR) signaling pathway - cell viability counter screen (AID 743086);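 further: HepG2 liver cells carrying the AhR DRE luciferase reporter; series mostly up to about 70 µM; nearly all actives have a fitted effect of over 45% in size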
In short: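 Cytotoxicity counter screen: CellTiter-Fluor signal (30 min, 37 C) in 4000 HepG2 cells/well carrying the DRE-luciferase reporter, following 24 h compound exposure at 37 C.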

[19] = qHTS assay to identify small molecule phospholipidosis (PLD) inducers (AID 1259344; active means well fitted curve in the direction sought with a large enough effect; an effect the other way counts as inactive or inconclusive)
In short: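 Phospholipidosis is scored by imaging LipidTOX-stained pits in HepG2 cells exposed to compound for 24 h at 37 C; pit counts and integrated intensities per well and per cell serve as outputs.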

Structure (SMILES)	Potency [1]	Potency [2]	Potency [3]	Potency [4]	outcome [5]	Potency [6]	outcome [7]	Potency [8]	Potency [9]	Potency [10]	Potency [11]	Potency [12]	Potency [13]	Potency [14]	Potency [15]	Potency [16]	Potency (Aromatase (Homo sapiens))	Potency [17]	Potency [18]	Potency [19]
c1ccccc1	inactive	inactive	inactive	inactive	inactive	inactive	inactive	inactive	inactive	inactive	inactive	inactive	inactive	inactive	inactive	inactive	inactive	inactive	inactive	
Cc1cccc(C)c1[N+](=O)[O-]																	inactive			
C=CC(=O)OCCCCCCCC(C)C																	inactive			
COc1ccc(OC)c([C@@H](O)[C@H](C)N)c1	inactive	inactive	inactive	inactive	inactive	inactive	inactive	inactive	inactive	inactive	inactive	inactive	inactive	29.8 µM (active)	inactive	inactive	inactive	inactive	inactive	inactive
CN(C)CCCCCCN(C)C		inactive	inactive	inactive	inactive	inactive	inactive	inactive	inactive	inactive	inactive	inactive	inactive	inactive	inactive	inactive	inactive	inactive	inactive	
CN1[C@H]2CC[C@@H]1[C@@H](C(=O)O)[C@@H](OC(=O)c1ccccc1)C2	inactive	inactive	inactive	inactive	inactive	inactive	inactive	inactive	inactive	inactive	inactive	inactive	inactive	inactive	inactive	inactive	inactive	inactive	inactive	inactive
C[C@]12CC[C@H](OS(=O)(=O)O)CC1=CC[C@@H]1[C@@H]2CC[C@]2(C)C(=O)CC[C@@H]12	inactive	inactive	inactive	inactive	inactive	inactive	inactive	inactive	inactive	inactive	inactive	inactive		inactive	inactive	inactive	inactive	inactive	inactive	inactive
Clc1ccc2c(c1)C(c1ccccc1)=NCc1nncn1-2	inactive	inactive	inactive	inactive	inactive	inactive	inactive	inactive	inactive	inactive	inactive	inactive	inactive	inactive	inactive	inactive	inactive	inactive	inactive	inactive
C[C@]12C=CC(=O)C=C1CC[C@@H]1[C@@H]2CC[C@]2(C)OC(=O)CC[C@@H]12	inactive	inactive	inactive	inactive	inactive	inactive	inactive	inactive	inactive	inactive	inactive		inactive	inactive	inactive	inactive	inactive	inactive	inactive	inactive
O=c1[nH]cc(N(CCCl)CCCl)c(=O)[nH]1	inactive	inactive		inactive	inactive	inactive	inactive	inactive	inactive	inactive	inactive	inactive	inactive	inactive		inactive	inactive	inactive	inactive	inactive
N#CC1(N2CCCCC2)CCCCC1	inactive	inactive	inactive	inactive	inactive	inactive	inactive	inactive	inactive	inactive	inactive	inactive	inactive	inactive	inactive	inactive	inactive	inactive	inactive	inactive
C=C[C@H]1CN2CC[C@H]1C[C@@H]2[C@@H](O)c1ccnc2ccccc12	inactive	inactive	inactive	inactive	inactive	inactive	inactive	inactive	inactive	inactive	inactive	inactive	inactive	inactive	inactive	inactive	inactive	inactive	inactive	inactive
[2H]C([2H])([2H])[C@H](N)Cc1ccccc1	inactive	inactive	inactive	inactive	inactive	inactive	inactive	inactive	inactive	inactive	inactive	inactive	inactive	inactive	inactive	inactive	inactive	inactive	inactive	inactive
CC(C)(O)[C@@H]1[C@H]2OC(=O)[C@@H]1[C@]1(O)C[C@H]3O[C@]34C(=O)O[C@H]2[C@]14C	inactive	inactive	inactive	inactive	inactive	inactive	inactive	inactive	inactive	inactive	inactive	inactive	inactive	inactive	inactive	inactive			inactive	inactive
CNc1ccc(C(=O)CC(O)CCC(C)C2OC(=O)CC(O)CC(=O)CC(O)CC(O)CC(O)CC(O)CC3(O)CC(O)C(C(=O)OC)C(CC(O[C@@H]4O[C@H](C)[C@@H](O)[C@H](N)[C@@H]4O)/C=C/C=C/C=C/C=C/C=C/C=C/C=C/C2C)O3)cc1 (some centres not stated)	inactive	inactive	inactive	inactive	inactive	inactive	inactive	inactive	inactive	inactive	inactive	inactive		inactive	inactive	inactive	inactive	inactive	inactive	inactive
